What all share (test): NCI-60 one-dose screen, 48 h (100 = growth as untreated, 0 = no growth, -100 = all killed)
Common to all, as to conditions: 10 µM unless noted

Assay [1] concerns NCI-H23 lung.
The test system of assay [2] is NCI-H226 lung.
Assay [3] has as its system NCI-H322M lung.
Assay [4] deals with HOP-62 NSCLC.
The subject of assay [5] is NCI-H460 lung.
In assay [6] the test system is HOP-92 NSCLC.
Assay [7] deals with NCI-H522 lung.
The subject of assay [8] is A549/ATCC NSCLC.
For assay [9], the system named is 786-0 renal.
Assay [10] has as its system COLO 205 colon.
Assay [11] relates to DU-145 prostate.
In assay [12] the test system is K-562 leukemia.
In assay [13] the test system is MALME-3M melanoma.
Assay [14] relates to MDA-MB-231 breast.
Assay [15] relates to RXF 393 renal.
For assay [16], the system named is SF-268 CNS.
The subject of assay [17] is SF-295 CNS.
The test system of assay [18] is SF-539 CNS.
Assay [19] concerns UACC-257 melanoma.
Assay [20] deals with M14 melanoma.

About 83,000 compounds went through this panel and 20% of them were active in at least one assay; those are over-represented in the sample as a whole.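 Single-concentration screen, 48 h exposure, 96-well plates. Endpoint: percent growth. Below 10 = active.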 A number with no mark means an inactive call. Active and inactive are the calls of the source.

Take `COC(=O)[C@@H](C)C[C@H](Cc1ccccc1)NC(=O)c1csc([C@@H](C[C@H](C(C)C)N(C)C(=O)[C@@H](NC(=O)[C@H]2CCCCN2C)C2CC2)OC(C)=O)n1`: the growth in [1] is 22%; in assay [2], 20.5%; in assay [3], 52.2%; in assay [4], 15.7%; in assay [5], 14.1%; in assay [6], 31.3%. Moreover, the growth in [7] was -45.5% (active); in [8] it was 13%; in [9] it was 21.8%; in assay [10], -69.9% (active); in assay [11] it was 2.33% (active); in assay [12] it was 9.03% (active). The growth is 63.6% in assay [13]; 23% in [14]; 46.9% in assay [15]; 32.8% in assay [16]; 9.01% (active) in [17]; -0.629% (active) in assay [18]. Further, the figures for the growth in [19] and in assay [20] were 58.3% and 10.8%, respectively.
Consider `CC(C)(NC(=O)O[C@@H]1CN2CCC1CC2)c1csc(-c2ccc(F)cc2)n1`, for which the growth in assay [1] was 96.3%; in assay [2], 89.9%; in [3], 98.9%; in [4], 99.4%; in [5], 101%; in assay [6], 98%. The growth in assay [7] is 95.4%; in assay [8] it was 101%; in [9], 99.3%; in [10], 111%; in assay [11], 112%; in assay [12] it was 94.5%. In addition, the growth was 97.1% in assay [13]; 102% in assay [14]; 105% in [15]; 88.7% in [16]; 101% in assay [17]; 95.3% in assay [18]. For the same molecule, the growth in [19] was 102%; in assay [20], 84.9%.
With `COC(=O)[C@@H](C)C[C@H](Cc1ccccc1)NC(=O)c1csc([C@@H](C[C@H](C(C)C)N(C)C(=O)[C@@H](NC(=O)[C@H]2CCCN2C)C2CC2)OC(C)=O)n1`, the growth in [1] was 23.5%; in assay [2] it was 24.1%; in assay [3], 50.9%; in [4], 12.2%; in assay [5], 3.65% (active); in assay [6], -6.22% (active). The growth is -9.59% (active) in [7]; 13.2% in assay [8]; 15.6% in [9]; -63.1% (active) in [10]; 8.13% (active) in [11]; 4.01% (active) in assay [12]. Also, the growth in [13] was 64.2%; in assay [14], 6.59% (active); in assay [15] it was 81.3%; in assay [16] it was 15.9%; in assay [17], 0.995% (active); in [18], -14.6% (active). The results for the growth in assay [19] and in [20] were 56.9% and 5.11% (active), respectively.
Turning to `C=C(C)[C@@]12OC3(/C=C/C=C/CCCCC)O[C@@H]1[C@@H]1[C@@H]4O[C@]4(CO)[C@@H](O)[C@]4(O)C(=O)C(C)=C[C@H]4[C@@]1(O3)[C@H](C)[C@H]2OC(=O)c1ccccc1`, the growth in [1] was 46.3%; in [2] it was 79.2%; in assay [3], 76.6%; in assay [4], 22.5%; in [5], 22.1%; in assay [6], 35.1%. Moreover, the growth in assay [7] is 78.8%; in assay [8], 32.8%; in assay [9], 45.8%; in assay [10], 4.17% (active); in [11], 38.4%; in assay [12] it was 24.9%. Besides, the growth in assay [13] was 88.3%; in assay [14] it was 52%; in assay [15] it was 71%; in assay [16], 40.7%; in [17], 39.6%; in assay [18] it was 63.8%. Besides, the figures for the growth in assay [19] and in [20] were 97% and 36.3%, respectively.
As for `CCC(O)(CN)c1ccccc1` (stereo not given), the growth in assay [1] was 101%; in assay [2], 92.4%; in assay [3] it was 102%; in assay [4], 97.3%; in assay [5], 107%; in assay [6] it was 93.1%. Besides, the growth was 79.2% in assay [7]; 86.6% in assay [8]; 97.8% in assay [9]; 102% in assay [10]; 107% in assay [11]; 107% in [12]. In addition, the growth in [13] was 101%; in assay [14], 101%; in assay [15] it was 110%; in [16], 100%; in [17], 92.6%; in [18], 99%. In addition, the results for the growth in assay [19] and in [20] were 91.9% and 95%, respectively.
For `C=COC(=O)CCN1CC1`, the growth in assay [1] was 100%; in assay [2] it was 98.9%; in assay [3], 102%; in assay [4], 95%; in [5], 105%; in [6], 111%. Further, the growth in assay [7] is 107%; in [8], 102%; in assay [9], 110%; in assay [10] it was 114%; in assay [11], 113%; in [12] it was 111%. The growth was 112% in assay [13]; 103% in assay [14]; 111% in assay [15]; 106% in assay [16]; 101% in [17]; 103% in assay [18]. Also, the figures for the growth in assay [19] and in [20] were 105% and 102%, respectively.
For `CC1=C2[C@@H](CC1)[C@]1(C)O[C@@](C(C)C)(C[C@H]1O)[C@H]2OC(=O)C1CC1c1ccccc1` (stereo not given in full), the growth is 102% in [1]; 75.6% in [2]; 109% in assay [3]; 81.7% in [4]; 102% in assay [5]; 73.3% in assay [6]. Moreover, the growth in [7] is 72.7%; in [8], 76.5%; in assay [9] it was 97.9%; in assay [10], 90.5%; in assay [11], 106%; in assay [12], 84.6%. Moreover, the growth in assay [13] was 92.2%; in [14] it was 78.2%; in assay [15], 99.4%; in [16], 86.1%; in assay [17], 92.1%; in [18], 94.6%. The growth in assay [19] was 103%; in assay [20], 90.9%.

The record behind these values is PubChem BioAssay (NCI).
